# Screens from PubChem.
# PAFAH2 FP inh – PAFAH2 (human) inhibition | 0.99% of 340,000 active | inhibition, % at 3.39 µM | Q99487 | AID 492956 | recombinant PAFAH2, FP-rhodamine activity probe, fluorescence polarization;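 active means inhibition above the mean over all tested compounds plus 3 SD, cut at about 30% in these data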;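 further: inhibitors block probe labeling of enzyme so polarization drops; 0% = enzyme with DMSO and 100% = wells lacking PAFAH2 protein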
# PAFAH1B2 FP inh – PAFAH1B2 (human) inhibition; P68402; recombinant PAFAH1B2, FP-rhodamine activity probe, fluorescence polarization; inhibition, % at 3.39 µM; 1.2% of 340,000 active;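 active means inhibition above the mean of all tested compounds plus 3 SD, cut at about 24% in these data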;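 further: 0% = enzyme with DMSO and 100% = wells lacking PAFAH1B2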
# Target sequence (P68402 whole entry, looked up): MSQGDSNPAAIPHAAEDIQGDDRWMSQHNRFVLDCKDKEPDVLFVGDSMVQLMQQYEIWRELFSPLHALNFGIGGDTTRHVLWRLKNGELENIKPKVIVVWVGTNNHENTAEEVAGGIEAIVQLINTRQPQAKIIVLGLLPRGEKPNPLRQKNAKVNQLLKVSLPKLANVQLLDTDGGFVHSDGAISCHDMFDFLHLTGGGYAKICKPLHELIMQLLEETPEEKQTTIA
# PP5 primary – PP5 (human) phosphatase inhibition; 0.18% of 320,000 active; purified PP5c, OMFP substrate fluorescence; P53041; AID 1987; inhibition, % at 6.7 µM;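 active means inhibition above the campaign's mean inhibition across all tested compounds plus 3 SD, cut at about 9.5% in these data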;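 further: 0% = DMSO only and 100% = 100 µM cantharidin control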
# Fh CTSL1 inh – cathepsin L1 inhibition, PFM18AAP counter-screen. inhibition, % at 5.96 µM. recombinant F. hepatica cathepsin L1, Z-Leu-Arg-MCA fluorescence. AID 1906. 0.49% of 300,000 active;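 active means inhibition above the mean of all tested compounds plus 3 SD, set per screening campaign, cut at about 17% in these data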;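 further: 0% = plate median of test compound wells and 100% = 1 µM Z-Phe-Ala-diazomethylketone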
# pPAFAH FP inh – inhibitors of human plasma PAF acetylhydrolase (pPAFAH); Q13093; inhibition, % at 3.39 µM; 1.5% of 330,000 active; recombinant pPAFAH, FP-rhodamine probe fluorescence polarization; AID 463082;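 active means inhibition above the mean inhibition across the screen plus 3 SD, cut at about 25% in these data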;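 further: inhibitors block binding of the rhodamine activity-based probe so polarization drops; 0% = enzyme with DMSO and 100% = wells lacking pPAFAH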
# PAFAH1B3 inh – inhibitors of human PAFAH1B3. Q15102. recombinant PAFAH1B3, FP-rhodamine probe, fluorescence polarization. inhibition, % at 3.39 µM. 0.28% of 340,000 active. AID 492972;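 active means inhibition above the screen-wide average of all tested compounds plus 3 SD, cut at about 25% in these data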;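 further: 0% = enzyme with DMSO only and 100% = wells lacking PAFAH1B3 protein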
# Target sequence (Q15102 whole entry, looked up): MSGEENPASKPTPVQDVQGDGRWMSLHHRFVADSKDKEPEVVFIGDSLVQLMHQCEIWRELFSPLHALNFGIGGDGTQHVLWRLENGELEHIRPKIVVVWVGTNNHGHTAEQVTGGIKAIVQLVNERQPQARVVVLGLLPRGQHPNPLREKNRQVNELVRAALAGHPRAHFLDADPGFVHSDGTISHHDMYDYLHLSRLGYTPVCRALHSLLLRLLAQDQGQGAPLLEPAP
# Numbers without * were called inactive; / = not tested or not shown; ! = not active in a repeat. The list is not random: actives were taken first. Their share in the collection is about 3%.
SMILES,PAFAH2 FP inh,PAFAH1B2 FP inh,PP5 primary,Fh CTSL1 inh,pPAFAH FP inh,PAFAH1B3 inh
Cc1ccc(S(=O)(=O)Nc2ccc(NC(=O)c3ccc(F)cc3)cc2)cc1,1,4,2,-3,30*,6
COc1ccc(NC(=O)C2Cc3ccccc3C(=O)O2)cc1 (configuration not stated),8,4,0,-1,3,1
Cc1ccsc1C(=O)Nc1cccc(-n2cnnn2)c1,2,3,0,19*,-3,-2
COc1cccc(N=c2oc3cc(O)ccc3cc2C(=O)NCC2CCCO2)c1 (configuration not stated),11,4,-1,0,25*,7
O=C(/C=C/c1ccco1)NCC1CCCO1 (configuration not stated),14,-3,-10,34*,1,5
COc1ccc(C(=O)OCC(=O)c2ccc(C3CCCCC3)cc2)cc1,2,3,-1,0,1,1
O=C(Cn1cc(COc2c(F)c(F)cc(F)c2F)nn1)c1ccc(O)cc1,8,5,/,/,/,11
Cc1ccc(NC(=O)Cc2ccccc2Cl)cc1S(=O)(=O)N(C)C,6,-6,0,-4,2,0
CC(NC(=O)c1ccco1)C(=O)N1CCN(c2cccc(C(F)(F)F)c2)CC1 (configuration not stated),3,1,3,/,-2,3
Cc1nn(-c2ccccc2)c(Cl)c1CN(C(=O)CCl)c1ccc(Cl)cc1,2,41*,1,2,4,0
COc1ccc2c(c1)c1ccc3c(c1n2C)C(=O)C=CC3=O,36*,45*,/,/,/,31*
CCCn1c(C(O)c2ccc(OC)c(OC)c2)nc2ccccc21 (configuration not stated),3,4,1,-3,0,10
Cc1ccc(S(=O)(=O)Oc2cccc(/C=N/n3cnnc3)c2)cc1,-9,24*,1,0,4,11
O=C(CSCc1ccc(Br)cc1)N1CCCC1,8,29*,-2,2,6,7
Cc1cc(=O)oc2c3c(cc(OCC(=O)NCCC(=O)O)c12)OC(C)(C)CC3,-2,-2,/,/,/,0
O=C(O)c1ccc(Cl)c(S(=O)(=O)N(Cc2ccccc2)c2ccccc2Cl)c1,12,28*,1,4,7,6
COc1ccc2ccc3ccc(OC)c(OC(C)=O)c3c2c1,8,4,/,/,/,5
O=C(O)CCCN1C(=O)/C(=C\c2ccccc2OCc2ccccc2)SC1=S,15,11,4,3,29*,10
CCOC(=O)c1ccccc1NC(=O)COC(=O)c1ccccc1C(=O)N(C)c1ccccc1,6,1,-1,5,4,3
O=C(NCc1cccnc1)C1CC(c2ccccc2Cl)=NO1 (configuration not stated),1,6,1,-4,4,12
Cc1ccc(S(=O)(=O)NCCCCCC(=O)NCCc2ccccc2)cc1,-1,30*,3,12,13,13
Cc1ccc(-n2c(C)cc(/C=C3\SC(=O)NC3=O)c2C)cc1,4,5,1,5,14,12
COc1ccccc1Nc1ccc(NS(=O)(=O)c2ccc(C(C)=O)cc2)cc1,6,1,5,3,34*,-6
CCC(=O)NCc1c(C)c(C)n(Cc2ccccc2)c1-n1cccc1,5,28*,-1,-3,5,-1
COc1ccccc1N=c1oc2cc(O)ccc2cc1C(=O)NCC1CCCO1 (configuration not stated),0,1,2,0,26*,7
SMILES,PAFAH2 FP inh,PAFAH1B2 FP inh,PP5 primary,Fh CTSL1 inh,pPAFAH FP inh,PAFAH1B3 inh
O=C(O)C1C2CCC(O2)C1C(=O)NCc1ccccc1Br (configuration not stated),4,2,34*,-1,-1,3
Cc1ccc(NC(=O)COc2coc(CN3CCN(c4ccccc4)CC3)cc2=O)cc1,8,1,0,-1,2,2
CCCSc1cc(NCCOC(C)=O)c([N+](=O)[O-])c2nonc12,-6,2,1,-3,2,4
C#CCN1C(=O)C(O)(CC(=O)c2ccc3c(c2)OCCO3)c2ccccc21 (configuration not stated),9,1,1,1,-2,5
COc1ccc(/C(C)=N/NC(=O)c2cccc(S(=O)(=O)N3CCCC3)c2)c(O)c1,8,2,1,0,13,6
Cc1nn(-c2ccccc2Cl)c(Cl)c1/C=N/Nc1cccc(C(=O)O)c1,14,0,2,-4,-4,4
Cc1csc(=O)n1CC(=O)OC(C)C(=O)Nc1ccc(N(C)C)cc1 (configuration not stated),-1,3,/,/,/,-4
COc1ccccc1N=Cc1nc(-c2ccccc2)oc1OC(C)=O,9,4,0,17*,-2,1
O=C(NN1C(=O)/C(=C\c2cccnc2)SC1=S)C(c1ccccc1)c1ccccc1,7,29*,0,3,13,5
COC(=O)CCC(=O)OC1(C)C(=O)C=C2C=C(C3CC3)OC=C2C1=O (configuration not stated),/,/,3,-5,26*,/
O=c1[nH]c(=S)[nH]c2c1C(c1ccc(Br)cc1)c1c([nH]c(=S)[nH]c1=O)O2,55*,-4,0,8,27*,21
O=C(O)CCc1ccc(-c2cccs2)n1CCc1ccccc1,-1,7,1,2,34*,-11
O=C(N/N=C/c1c(O)n(Cc2ccccc2)c(=O)c2ccccc12)c1cccnc1,16,5,1,6,19,20
O=C1CN(C(=O)COC(=O)c2ccc(Br)o2)c2ccccc2N1,6,4,/,/,3,-1
O=C(O)c1ccc(NC(=S)NC(=O)c2ccc(-c3ccc(Br)cc3)o2)cc1,3,1,-1,4,4,3
CCOc1ccc(Nc2nc(Cc3nnc(SCC(=O)O)o3)cs2)cc1,12,3,3,-3,28*,12
CC1CN(CCCCOc2ccc3ccccc3c2)CC(C)O1 (configuration not stated),14,-8,2,19*,1,1
CNc1cc(=O)n(C)c(=O)n1-c1ccccc1,3,8,3,31*,-6,6
O=c1[nH]c(SCc2ccccc2Cl)nc2c1CCC2,14,8,2,-1,15,4
CC1(C)Nc2ccc(O)cc2-c2c1ssc2=S,10,3,3,5,26*,7
COC(=O)c1ccc(COC(=O)CNC(=O)c2cccs2)cc1,-1,-2,4,-14,0,3
CSc1nc(N)nc(SCCS(=O)(=O)c2ccc(Cl)cc2)c1C#N,-3,25*,1,3,-4,-8
O=C(COC(=O)c1cccs1)c1ccccc1,34*,4,1,10,9,14
